Test results from PubChem BioAssay (NCATS).
Results filed as inconclusive are left out. The source made the active and inactive calls. Calls come from the whole dose curve; as a rule, active = well fitted curve in the direction sought with a large enough effect; inconclusive = small, poorly fitted or top-dose-only effect, or another doubt; inactive = no such curve, though single readings can be large; an effect the other way counts as inactive or inconclusive.

Key:
[1] = P-glycoprotein substrates identified in KB-8-5-11 adenocarcinoma cell line, qHTS therapeutic library screen (AID 1346987); note: nearly all actives have a fitted effect of over 65% in size; note: potency is the fitted concentration of half-maximal effect
How it was run: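 Compounds are pinned in dose-response onto KB-8-5-11 cells (500 cells/well, colchicine-free medium) and left 72 h at 37 degree C. CellTiter-Glo luminescence then yields AC50 values.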

[2] = tested on: Zika virus NS2B-NS3 protease (linked construct); experiment: Primary screen NINDS Rhodamine qHTS for Zika virus inhibitors (AID 1347160); note: nearly all actives have a fitted effect of over 55% in size
How it was run: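 Rhodamine110-peptide cleavage (1.5 µM substrate) by 25 nM linked NS2B-NS3 enzyme at pH 8.0 (Tris, Tween 20), after 15 min RT preincubation with compounds; 15-min fluorescence change normalized to controls and Hill-fitted.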

[3] = target: Calcium and integrin-binding protein 1 (Homo sapiens) (UniProt Q99828); experiment: Primary qHTS for Identification of Calcium Integrin Binding Protein 1 (CIB1) Competitor (AID 1508620);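 note: GST tagged CIB1 binding a fluorescein labelled alphaIIb integrin peptide tracer; top concentration of the series differs between compounds; % is set by controls: 0 for no effect and ±100 for the full control effect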
Chain of Calcium and integrin-binding protein 1 (Homo sapiens) (Q99828 whole entry, looked up): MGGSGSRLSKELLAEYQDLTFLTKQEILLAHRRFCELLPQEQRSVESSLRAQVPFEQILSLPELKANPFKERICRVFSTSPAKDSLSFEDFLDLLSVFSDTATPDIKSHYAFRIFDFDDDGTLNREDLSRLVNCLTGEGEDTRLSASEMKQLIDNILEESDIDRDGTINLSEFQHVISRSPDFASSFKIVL
How it was run: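 CIB1-GST (1 uM final) and compound incubated 15 min at room temperature before adding FITC-alphaIIb peptide tracer (100 nM final). Competition for binding read by fluorescence polarization (ex 480, em 540) after another 15 min at room temperature.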

[4] = Primary qHTS for inhibitors of nuclear receptor binding SET domain protein 2 (NSD2) in an isogenic RCH-ACV NSD2 p.E1099K mutant (9B) (AID 1645876); note: nearly all actives have a fitted effect of over 70% in size; note: potency is the fitted concentration of half-maximal effect
[5] = target: Phospholipid hydroperoxide glutathione peroxidase GPX4 (Homo sapiens) (UniProt P36969); experiment: Primary qHTS Assay for Inhibitors of Recombinant Selenoprotein Glutathione Peroxidase 4 (GPX4) (AID 1845192); note: nearly all actives have a fitted effect of over 65% in size; for activity change, negative = inhibition: % is set by controls: 0 for no effect and ±100 for the full control effect
Chain of Phospholipid hydroperoxide glutathione peroxidase GPX4 (Homo sapiens) (P36969 whole entry, looked up): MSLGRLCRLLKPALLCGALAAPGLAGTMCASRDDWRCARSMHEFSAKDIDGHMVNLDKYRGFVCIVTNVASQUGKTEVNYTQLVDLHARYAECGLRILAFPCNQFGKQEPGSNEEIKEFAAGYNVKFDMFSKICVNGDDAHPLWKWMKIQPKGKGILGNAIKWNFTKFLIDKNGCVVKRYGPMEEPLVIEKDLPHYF
How it was run: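 NADPH consumption followed by fluorescence at 340/450 nm, t=0 and after 15 min at room temperature. Reaction started with cumene hydroperoxide (0.5 mM final) after 30 min compound–GPX4 preincubation; final 200 nM GPX4, 100 nM GR, 1 mM GSH, 0.5 mM NADPH.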

[6] = target: Luciferin 4-monooxygenase (Photinus pyralis) (UniProt P08659); experiment: Primary firefly luciferase (FLuc) qHTS assay for identification of artifact compounds. (AID 1845220); conditions: outcome: dose series up to 54.1 µM unless noted; note: nearly all actives have a fitted effect of over 60% in size;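 for activity change, negative = inhibition: plate controls were DMSO vehicle for no effect and no enzyme for full effect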
How it was run: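 FLuc 10 nM; luciferin 10 uM; ATP 10 uM; Tris-acetate pH 7.6, Mg-acetate 10 mM; 15 min RT preincubation; 5 min reaction; luminescence.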

[7] = tested on: Nanoluciferase (engineered Oplophorus gracilirostris luciferase); experiment: Primary Nanoluciferase (NLuc) qHTS assay for identification of artifact compounds. (AID 1845222);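 note: NLuc secreted into diluted conditioned medium of S16 cells; 0% = DMSO and -100% = no enzyme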
How it was run: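 NLuc from S16 cell medium (1:55) plus test compounds, 15 min, room temperature. Luminescence after Nano-Glo (1:100) addition, 5 min.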

[8] = Primary redox qHTS assay for identification of artifact compounds. (AID 1845223);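 note: 0% = DMSO and 100% = reference compound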
How it was run: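 Redox-cycling detection via DTT (250 uM final) oxidation coupled to Amplex Red (25 uM)/HRP (250 mU/mL) in HBSS. 15 min preincubation plus 30 min after DTT, room temperature. Ex/Em 525/598 nm; 4-parameter Hill fit against DMSO and 10 uM DA3003.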

CRL-7250 = normal cell line; experiment: Cytotoxic Profiling of Annotated Libraries Using Quantitative High-Throughput Screening (AID 1296008); conditions: Five cell lines viability, CellTiter-Glo ATP luminescence, 48-72 h; max response: hits give low values; note: nearly all actives have a fitted effect of over 60% in size; note: potency is the fitted concentration of half-maximal effect; for max response: % is set by controls: 0 for no effect and ±100 for the full control effect
How it was run: (§1)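 Cytotoxicity was measured as CellTiter-Glo ATP luminescence, read after 10 min at room temperature. Compound treatment of the cells lasted 48 or 72 hr at 37 degrees Celsius in a qHTS format.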

HEK293 = experiment: as above; conditions: Five cell lines viability, CellTiter-Glo ATP luminescence, 48-72 h; max response: hits give low values
How it was run: as §1

HaCat = experiment: as above; conditions: Five cell lines viability, CellTiter-Glo ATP luminescence, 48-72 h; max response: hits give low values
How it was run: as §1

NIH3T3 = experiment: as above; conditions: Five cell lines viability, CellTiter-Glo ATP luminescence, 48-72 h; max response: hits give low values
How it was run: as §1

C33A = experiment: Primary qHTS to identify gynecologic anti-cancer compounds using libraries of approved drugs and bioactive compounds (AID 1345084); conditions: Gynecologic cancer cell panel viability, ATPlite luminescence, 48 h; series mostly up to 57.5 µM; note: nearly all actives have a fitted effect of over 55% in size; note: potency is the fitted concentration of half-maximal effect; for activity change, negative = cytotoxicity: % is set by controls: 0 for no effect and ±100 for the full control effect
How it was run: (§2)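 Measured: luminescence after ATPlite addition (15 min, RT). Exposure: 48 h, 37 C, 5% CO2.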

CASKI = experiment: as above; conditions: Gynecologic cancer cell panel viability, ATPlite luminescence, 48 h; series mostly up to 57.5 µM
How it was run: as §2

Es-2 = experiment: as above; conditions: Gynecologic cancer cell panel viability, ATPlite luminescence, 48 h; series mostly up to 57.5 µM
How it was run: as §2

Hek293T = experiment: as above; conditions: Gynecologic cancer cell panel viability, ATPlite luminescence, 48 h, control line for the selectivity index; series mostly up to 57.5 µM
How it was run: as §2

OV90 = experiment: as above; conditions: Gynecologic cancer cell panel viability, ATPlite luminescence, 48 h; series mostly up to 57.5 µM
How it was run: as §2

PA-1 = experiment: as above; conditions: Gynecologic cancer cell panel viability, ATPlite luminescence, 48 h; series mostly up to 57.5 µM
How it was run: as §2

Tov-21-G = experiment: as above; conditions: Gynecologic cancer cell panel viability, ATPlite luminescence, 48 h; series mostly up to 57.5 µM
How it was run: as §2

Tov112D = experiment: as above; conditions: Gynecologic cancer cell panel viability, ATPlite luminescence, 48 h; series mostly up to 57.5 µM
How it was run: as §2

C[C@H]1O[C@@H](n2cnc3c(N)ncnc32)C[C@@H]1O
inactive: Potency [1] | Potency [2] | Potency [3] | Potency [4] | Potency [5] | outcome [6] | Potency [7] | Potency [8] | max response (CRL-7250) 0.373% | max response (HEK293) 0.909% | max response (HaCat) 3.49% | max response (NIH3T3) 1.47% | Potency (C33A) | Potency (CASKI) | Potency (Es-2) | Potency (Hek293T) | Potency (OV90) | Potency (PA-1) | Potency (Tov-21-G) | Potency (Tov112D)

CC1=CC(=O)[C@@H](O)[C@]2(C)C3[C@@H](O)[C@@H]4OC(=O)[C@@H]([C@H]4C)[C@]3(C)C(=O)C[C@@H]12 (stereo partly drawn)
active: Potency [1] 3210 nM | Potency [4] 2260 nM | Potency (CRL-7250) 3210 nM | Potency (HEK293) 2860 nM | Potency (HaCat) 11400 nM | Potency (NIH3T3) 3600 nM | Potency (Es-2) 8910 nM | Potency (PA-1) 2820 nM
inactive: Potency [2] | Potency [3] | outcome [6] | Potency [7]

C[C@@H]1[C@H](O)[C@@H](C)/C=C/C=C/CC/C=C/C=C/C=C/C=C/[C@H](O[C@H]2O[C@@H](C)[C@H](O)[C@@H](N)[C@H]2O)C[C@@H]2O[C@](O)(C[C@@H](O)[C@H](O)CC[C@@H](O)C[C@@H](O)C[C@@H](O)CC(=O)O[C@H]1C)C[C@H](O)[C@H]2C(=O)O
inactive: Potency [1] | Potency [3] | Potency [4] | Potency [5] | outcome [6] | Potency [7] | max response (CRL-7250) -12.4% | max response (HEK293) 0.0089% | outcome (HaCat) | Potency (C33A) | Potency (CASKI) | Potency (Es-2) | Potency (Hek293T) | Potency (OV90) | Potency (PA-1) | Potency (Tov-21-G) | Potency (Tov112D)

C[C@]12CC[C@H](O)C[C@H]1CC[C@@H]1[C@@H]2[C@H](O)C(=O)[C@]2(C)[C@@H](c3ccc(=O)oc3)CC[C@]12O
inactive: Potency [2] | Potency [3] | Potency [5] | outcome [6] | Potency [7] | Potency [8] | max response (NIH3T3) -1.67%
active: Potency [1] 25.9 nM | Potency [4] 20.5 nM | Potency (CRL-7250) 41.1 nM | Potency (HEK293) 32.6 nM | Potency (HaCat) 130 nM | Potency (CASKI) 398 nM | Potency (Es-2) 89.1 nM | Potency (OV90) 282 nM | Potency (PA-1) 79.4 nM

N#Cc1ccc([C@H]2CCCC[C@H]2O)cc1C(F)(F)F
inactive: Potency [1] | Potency [2] | Potency [3] | Potency [4] | Potency [5] | outcome [6] | Potency [7] | Potency [8] | max response (CRL-7250) 1.6% | max response (HEK293) -11% | max response (HaCat) -7.91% | max response (NIH3T3) -1.88% | Potency (C33A) | Potency (CASKI) | Potency (Es-2) | Potency (Hek293T) | Potency (OV90) | Potency (PA-1) | Potency (Tov-21-G) | Potency (Tov112D)

C[C@H]1O[C@@H](O[C@H]2CC[C@]3(C=O)C4CC[C@]5(C)[C@@H](C6=CC(=O)OC6)CC[C@]5(O)[C@@H]4CC[C@]3(O)C2)C[C@@H](O)[C@@H]1O (stereo partly drawn)
inactive: Potency [2] | Potency [3] | Potency [5] | outcome [6] | Potency [7] | Potency [8] | max response (NIH3T3) -1.6%
active: Potency [1] 50.2 nM | Potency [4] 31.7 nM | Potency (CRL-7250) 22.4 nM | Potency (HEK293) 25.2 nM | Potency (HaCat) 502 nM | Potency (C33A) 89.1 nM | Potency (CASKI) 355 nM | Potency (Es-2) 141 nM | Potency (Hek293T) 141 nM | Potency (OV90) 316 nM | Potency (Tov-21-G) 126 nM | Potency (Tov112D) 25.1 nM

CC1=C[C@H]2O[C@@H]3[C@H](O)[C@@H](O)[C@](C)([C@@]2(CO)C[C@@H]1O)[C@]31CO1
inactive: Potency [2] | Potency [3] | Potency [5] | outcome [6] | Potency [7] | Potency [8]
active: Potency [1] 2060 nM | Potency [4] 728 nM | Potency (CRL-7250) 5800 nM | Potency (HEK293) 1300 nM | Potency (HaCat) 7310 nM | Potency (C33A) 10000 nM | Potency (CASKI) 11200 nM | Potency (Es-2) 10000 nM | Potency (Hek293T) 2820 nM | Potency (OV90) 8910 nM | Potency (PA-1) 3980 nM | Potency (Tov-21-G) 10000 nM

Nc1ncnc2c1ncn2[C@@H]1O[C@@H]2COP(O)(=S)O[C@H]2[C@H]1O (stereo partly drawn)
inactive: activity change, negative = cytotoxicity [1] 2.93% [at 9.29 µM] | activity change, negative = inhibition [2] 16.2% [at 10.7 µM] | Potency [3] | outcome [4] inactive [at 9.23 µM] | outcome [5] inactive [at 9.73 µM] | outcome [6] inactive [at 11.6 µM] | activity, negative = inhibition [7] 0.0656% [at 11.6 µM] | redox activity (% of DA3003) [8] -10% [at 11.5 µM] | max response (CRL-7250) 1.79% | outcome (HEK293) | max response (NIH3T3) 4.38% | activity change, negative = cytotoxicity (C33A) 2.33% [at 11.6 µM] | activity change, negative = cytotoxicity (CASKI) -3.97% [at 11.6 µM] | activity change, negative = cytotoxicity (Es-2) 5.19% [at 11.6 µM] | activity change, negative = cytotoxicity (Hek293T) 0.669% [at 11.6 µM] | activity change, negative = cytotoxicity (OV90) 0.349% [at 11.6 µM] | activity change, negative = cytotoxicity (PA-1) 15.5% [at 11.6 µM] | activity change, negative = cytotoxicity (Tov-21-G) 2.4% [at 11.6 µM] | activity change, negative = cytotoxicity (Tov112D) 7.56% [at 11.6 µM]

CN1CCc2cc3c(cc2[C@H]1[C@@H]1OC(=O)c2c1ccc1c2OCO1)OCO3
inactive: Potency [1] | Potency [2] | Potency [3] | Potency [4] | Potency [5] | outcome [6] | Potency [7] | Potency [8] | max response (CRL-7250) -0.453% | max response (HEK293) -2.62% | outcome (HaCat) | max response (NIH3T3) -16.9% | Potency (C33A) | Potency (CASKI) | Potency (Es-2) | Potency (Hek293T) | Potency (OV90) | Potency (PA-1) | Potency (Tov-21-G) | Potency (Tov112D)

C[C@@H]1C[C@@H](O)[C@]2(O)O[C@@H]3C[C@@]4(C=O)C(CC[C@@H]5C4CC[C@]4(C)[C@@H](C6=CC(=O)OC6)CC[C@]54O)C[C@H]3O[C@@H]2O1 (stereo partly drawn)
active: Potency [1] 63.2 nM | Potency [4] 56.3 nM | Potency (CRL-7250) 35.5 nM | Potency (HEK293) 44.7 nM | Potency (HaCat) 252 nM
inactive: Potency [2] | Potency [3] | Potency [5] | outcome [6] inactive [at 25.7 µM] | Potency [7] | Potency [8] | Potency (C33A)
